The campaign covered roughly 87,000 compounds. About 540 (0.62%) were called active. How the calls were made is not given here. Shown is part of a subset that was picked to be rich in actives. Entries with a potency or affinity are not part of this list.
Assay: inhibitors of MT1-MMP promoter transcription, cell-based, luciferase reporter, luminescence (AID 618);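 further: actives suppress MT1-MMP promoter-driven transcription so potencies describe inhibitors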
Conditions: MT1-MMP promoter luciferase reporter cells
In the case of `CCOC(=O)c1c(NC(=O)CN(C)C)sc(C(=O)N(CC)CC)c1C`, the outcome is reported as “inactive”. For `COc1ccccc1N1CCN(c2ncnc3c2oc2ccccc23)CC1`, the outcome was “inactive”. In the case of `N#CC1=C(N)Oc2cc(O)ccc2C1c1ccccc1` (stereo not drawn), the outcome is reported as “inactive”. In the case of `Cc1ccc(C(=O)CC2(O)C(=O)N(Cc3ccc4c(c3)OCO4)c3ccccc32)cc1` (stereo not drawn), the outcome is reported as “inactive”. For `Cc1ccc(-c2cn3nc(C)c(C)nc3n2)cc1`, the outcome was “active”. For `CCOc1ccc(OCc2cccc(C(=O)N3CCCC3)c2)cc1`, the outcome was “inactive”. For `Cc1cnc(NC(=O)COc2ccccc2Cl)s1`, the outcome was “active”. With `Cc1cc(C)cc(C(=O)N2CC(=O)Nc3ccccc32)c1` the outcome was “active”. For `C/C(=N/NC(=O)c1cc(C(C)C)[nH]n1)c1cccs1`, the outcome was “inactive”. In the case of `CCN(CCNC(=O)C1CCN(c2nnc(-n3cccc3)s2)CC1)c1ccccc1`, the outcome is reported as “inactive”. For `CC(=O)CSc1nc2ccccc2s1`, the outcome was “inactive”. With `CN1Cc2cc(C(=O)c3ccccc3O)cnc2NC1=O` the outcome was “inactive”. For `COCc1nnc(NS(=O)(=O)c2c(C)cc(C)cc2C)s1`, the outcome was “inactive”. For `Cn1cccc1C(=O)OCc1csc(-c2ccccc2)n1`, the outcome was “inactive”. For `Nc1ccc(-c2nc3ccccc3[nH]2)cc1`, the outcome was “inactive”. In the case of `CCOc1ccccc1NC(=O)CN(c1ccc(C)cc1)S(=O)(=O)c1c(C)noc1C`, the outcome is reported as “inactive”. In the case of `CN1CC=C2C(C#N)=C(N)C(C#N)(C#N)[C@H](c3ccoc3)[C@H]2C1`, the outcome is reported as “inactive”. In the case of `CCN(CC)C(=O)C1CCCN(Cc2cccc(F)c2)C1` (stereo not drawn), the outcome is reported as “inactive”. In the case of `O=C(Nc1nnc(-c2ccc(Cl)s2)o1)C1CCCCC1`, the outcome is reported as “inactive”. For `c1cnc(-c2nnc3n2CCCCC3)cn1`, the outcome was “inactive”. With `O=C(COc1ccccc1)Nc1nc2ccccc2[nH]1` the outcome was “inactive”. With `Cc1cc(C)nc(NC2=NC3CCCCC3N2)n1` (stereo not drawn) the outcome was “inactive”. With `COc1ccc(-c2nsc3c(N4CCCC4)ncnc23)cc1` the outcome was “active”. With `c1ccc(N2CCN(c3nc4cc5c(cc4s3)OCCO5)CC2)cc1` the outcome was “inactive”. For `CC(C)(C)S(=O)(=O)c1ccc2nc3c(n2c1)CCCC3`, the outcome was “inactive”. With `O=C1CCCC2=C1C(Cc1ccccc1)C1=C(CCCC1=O)O2` the outcome was “inactive”. In the case of `N#CC1(Nc2ccccc2)C(=O)Nc2ccccc21` (stereo not drawn), the outcome is reported as “inactive”. For `Cn1cnnc1SCC(=O)Nc1ccccc1`, the outcome was “inactive”. For `CN1/C(=C\C(=O)COC(=O)CN2C(=O)C3CC=CCC3C2=O)C(C)(C)c2ccccc21` (stereo not drawn), the outcome was “inactive”. For `COc1ccc(C2=NN(CN3C(=O)C(=O)c4ccccc43)C(c3ccc(C)cc3)C2)cc1` (stereo not drawn), the outcome was “inactive”. In the case of `N#CC1=C(N)Oc2cc(N)ccc2C1c1ccc(F)cc1` (stereo not drawn), the outcome is reported as “inactive”. In the case of `Cc1nc2cc(NC(=O)N3c4ccccc4CC3C)ccc2o1` (stereo not drawn), the outcome is reported as “inactive”. With `O=C(NCC1COc2ccccc2O1)c1c[nH]c2ccc(S(=O)(=O)N3CCOCC3)cc2c1=O` (stereo not drawn) the outcome was “inactive”. For `Cc1nc2ncnn2c(N2CCC(C(=O)NCC3CCCO3)CC2)c1Cc1ccccc1` (stereo not drawn), the outcome was “inactive”. In the case of `Cc1cccc(NCc2ccccc2O)n1`, the outcome is reported as “inactive”. In the case of `CC(C)(C)c1ccc(C(O)CCCN2CCC(C(O)(c3ccccc3)c3ccccc3)CC2)cc1` (stereo not drawn), the outcome is reported as “active”. In the case of `Cc1ccc2oc(-c3ccco3)nc2c1`, the outcome is reported as “inactive”. In the case of `CCCOc1ccc2ccccc2c1/C=N/n1c(C)nnc1-n1nc(C)cc1C`, the outcome is reported as “active”. With `CCC1CCCCN1C(=O)CSc1nnc(-c2ccc3c(c2)OCCO3)o1` (stereo not drawn) the outcome was “inactive”. With `CN(C)CC(=O)c1c[nH]c2ccccc12` the outcome was “inactive”. For `CCCCOc1ccccc1C1NC(=O)NC(C)=C1C(=O)OCCOCC` (stereo not drawn), the outcome was “inactive”. In the case of `Cc1sc(NC(=O)c2ccccc2)c(C(=O)NC(C)C)c1C`, the outcome is reported as “inactive”. With `CCOc1ccc(C2=Nn3c(nnc3-c3ccccc3OC)SC2)cc1` the outcome was “active”. For `O=C(NC1CCCCC1)N(CCN1CCOCC1)Cc1cc2cc3c(cc2[nH]c1=O)OCCO3`, the outcome was “inactive”. In the case of `Clc1ccccc1OCc1nc(-c2ccncc2)no1`, the outcome is reported as “inactive”. In the case of `O=C(Cc1ccccc1)Nc1ccc(NC(=O)c2ccco2)nc1`, the outcome is reported as “inactive”. With `O=C1CC(c2c[nH]c3ccccc23)C(=O)N1` (stereo not drawn) the outcome was “inactive”. For `CCOC(=O)Cn1cc(C(=O)OC)c2ccccc21`, the outcome was “inactive”. In the case of `Cc1ccc2nc(-c3cccnc3)oc2c1`, the outcome is reported as “inactive”. With `O=C(CCCOc1ccc(Cl)cc1Cl)N1CCN(c2ccccn2)CC1` the outcome was “inactive”. With `O=C(COc1cccc(C(F)(F)F)c1)NCCCN1CCCC1=O` the outcome was “inactive”. In the case of `Cc1cc(C(=O)NCCCN2CCN(C3CCCCC3)CC2)n(-c2ccccc2)n1`, the outcome is reported as “inactive”. In the case of `Cc1cc2c(N)cccc2nn1`, the outcome is reported as “inactive”. With `N#Cc1ccc(C23CC4(C2)[C@H](CN(Cc2ccc(C(F)(F)F)cc2)[C@@H]4c2ccccc2)C3c2ccc(C(F)(F)F)cc2)cc1` (stereo partly drawn) the outcome was “inactive”. In the case of `O=c1c2ccccc2cnn1-c1ccc(Cl)cc1`, the outcome is reported as “inactive”. With `COc1cccc(C(=O)Nc2ccc(NC(=O)C(C)(C)C)cn2)c1` the outcome was “active”. For `CS(=O)(=O)c1ccc2nc(NC(=O)c3cccs3)sc2c1`, the outcome was “active”. In the case of `COc1ccccc1C1/C(=C(/O)c2ccc(Cl)cc2)C(=O)C(=O)N1CCN1CCOCC1` (stereo not drawn), the outcome is reported as “inactive”.

From PubChem BioAssay AID618 (Sanford-Burnham Center for Chemical Genomics, 2007)
